Rows were chosen to be rich in hits. Some 12% of all compounds tested hit in one or more screens of this group.
G9a block: blocks human histone lysine methyltransferase G9a. Potency, µM (titrated, usually from 102 µM), for the others: at the highest dose activity, negative = inhibition, most hits filed as inhibitors. G9a H3K9 monomethylation, AlphaScreen, 2 h. hit rate 8.8% among 350,000. AID 504332; note: % is set by controls: 0 for no effect and ±100 for the full control effect; nearly all actives have a fitted effect of over 75% in size
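Compounds were preincubated with 20 nM G9a for 15 min, after which biotinylated H3K9 peptide (500 nM) and SAM (20 uM) started a 2 h room-temperature reaction. Monomethylated product was quantified by antibody-based AlphaScreen chemiluminescence.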
HP1b chromo inh: HP1-beta chromodomain-methylated histone interaction inhibition. P83916. hit rate 0.56% among 390,000. Potency, µM (doses to about 114 µM), for the others: at the highest dose activity change, negative = inhibition, most hits filed as inhibitors. AlphaScreen HP1-beta / biotin-H3K9me3 peptide binding; note: nearly all actives have a fitted effect of over 70% in size
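AlphaScreen: HP1-beta (50 nM) preformed 30 min with biotin-H3(1-18)K9me3 peptide (50 nM) in PBS pH 7.4, 0.01% Tween-20. Compound added for 30 min at RT, then streptavidin donor/nickel chelate acceptor beads (10 ug/mL) for 30 min.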
PLK1 PBD block: inhibitors of human PLK1 polo-box domain binding; Plk1 PBD binding of FITC phosphopeptide, fluorescence polarization; Potency, µM, inactives show max response, negative = inhibition, usual class: inhibitors; hit rate 2.8% among 360,000; AID 720504; note: series mostly up to about 57 µM; % is set by controls: 0 for no effect and ±100 for the full control effect; nearly all actives have a fitted effect of over 65% in size
Target sequence (P53350 whole entry, looked up, the tested form may be a part): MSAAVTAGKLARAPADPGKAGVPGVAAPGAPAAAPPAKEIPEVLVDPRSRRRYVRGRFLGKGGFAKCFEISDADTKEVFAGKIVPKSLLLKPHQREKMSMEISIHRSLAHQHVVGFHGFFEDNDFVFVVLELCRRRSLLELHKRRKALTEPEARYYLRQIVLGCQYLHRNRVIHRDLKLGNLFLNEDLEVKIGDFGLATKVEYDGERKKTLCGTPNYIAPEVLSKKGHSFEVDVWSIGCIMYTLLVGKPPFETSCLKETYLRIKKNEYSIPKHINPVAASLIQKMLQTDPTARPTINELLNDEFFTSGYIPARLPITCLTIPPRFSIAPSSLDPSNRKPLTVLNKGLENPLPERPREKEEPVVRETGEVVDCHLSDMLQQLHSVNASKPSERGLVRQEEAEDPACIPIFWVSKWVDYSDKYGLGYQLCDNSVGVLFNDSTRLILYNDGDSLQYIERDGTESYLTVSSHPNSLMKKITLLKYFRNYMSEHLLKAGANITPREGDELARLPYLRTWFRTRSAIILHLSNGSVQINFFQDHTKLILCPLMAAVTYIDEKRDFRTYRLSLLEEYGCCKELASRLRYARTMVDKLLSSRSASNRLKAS
Sfp inh: inhibitors of Bacillus subtilis Sfp phosphopantetheinyl transferase; Q9F4F7; Biochemical Sfp PPTase activity, qHTS; hit rate 3.5% among 310,000; Potency, µM, for inactives: largest response in the series, negative = inhibition, hits mostly inhibitors; AID 1490;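 note: the enzyme is Sfp with the accession as filed and its product quenches rhodamine fluorescence; 0% = enzyme reaction without inhibitor and -100% = no enzyme wells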
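Fluorescence-quenching assay: 15 nM Sfp-PPTase preincubated 15 min at room temperature with compound, then 5 uM rhodamine-CoA and 12.5 uM BHQ-2-labelled YbbR peptide added. Fluorescence (ex 525/em 598 nm) read at start and after 30 min; difference gives rate.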
JMJD2A Tudor: blocks the human JMJD2A Tudor domain; Potency, µM (highest dose often 114 µM), inactives show at the highest dose activity change, negative = inhibition, hits mostly inhibitors; AlphaScreen JMJD2A-Tudor / H3K4me3 peptide binding; O75164; hit rate 4.4% among 390,000; note: % is set by controls: 0 for no effect and ±100 for the full control effect; nearly all actives have a fitted effect of over 50% in size
BAZ2B inh: inhibitors of human BAZ2B bromodomain. Q9UIF8. AlphaScreen BAZ2B-H3K14Ac peptide displacement. Potency, µM (doses to about 114 µM), for the others: at the top dose activity change, negative = inhibition, actives largely listed as inhibitors. hit rate 4.4% among 360,000; note: % is set by controls: 0 for no effect and ±100 for the full control effect; nearly all actives have a fitted effect of over 60% in size
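In this displacement format the biotinylated H3(5-23) peptide acetylated at Lys14 serves as ligand at 50 nM, with BAZ2B at 50 nM in PBS pH 7.4 containing 0.01% Tween-20. Donor and acceptor beads are 10 ug/mL final.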
An asterisk follows results filed as active; u = inconclusive; x = no result given; [ ] = another dose, or the depositor's remark. Calls come from the whole dose curve; as a rule, active = well fitted curve in the direction sought with a large enough effect; inconclusive = small, poorly fitted or top-dose-only effect, or another doubt; inactive = no such curve, though single readings can be large; an effect the other way counts as inactive or inconclusive. Potency is the fitted concentration of half-maximal effect.

SMILES | G9a block | HP1b chromo inh | PLK1 PBD block | Sfp inh | JMJD2A Tudor | BAZ2B inh
Cc1nc(SCc2ccc(O)c([N+](=O)[O-])c2)n[nH]1 | 6.3µM* | 11%[57 µM] | -15% | u | u | -4%
COc1ccc(C(=O)CCNc2ccc(F)cc2)cc1 | 20% | 0% | -6% | 6% | -14% | -3%
Cc1nc(C(=O)NCCO)cc2c1[nH]c1ccccc12 | 12% | 22% | -4% | 9% | -12% | -18%
Cc1ccc(C2c3c(-c4cc(C)ccc4O)n[nH]c3C(=O)N2Cc2ccco2)cc1 (centres undefined) | 28µM* | 0% | x | x | u | 22µM*
N#Cc1c(-n2cccc2)cccc1-n1cccc1 | u | -35% | -9% | 15% | u | 50µM*
Cc1ccccc1S(=O)(=O)NC(=O)C1(C)CCN1C(=O)c1cccc(F)c1 (centres undefined) | x | x | -6% | x | x | x
CCOc1ccc(NC(=O)c2ccc(NC(=O)c3cn4c5c(c(N6CCN(C)CC6)c(F)cc5c3=O)OCC4C)cc2)cc1 (centres undefined) | 50µM* | 7% | 12% | -9% | -11% | -32%
CN(C)c1ccc(NC(=O)CCCCCn2nnc3ccccc3c2=O)cc1 | 50µM* | 16% | -8% | 7% | -25% | -20%
CS[C@@H]1SC[C@H]2C(=O)N(C)C(C(C)C)C(=O)OC[C@@H](NC(=O)c3cnc4ccccc4n3)C(=O)N[C@@H](C)C(=O)N(C)[C@H]1C(=O)N(C)C(C(C)C)C(=O)OC[C@@H](NC(=O)c1cnc3ccccc3n1)C(=O)N[C@@H](C)C(=O)N2C (some centres undefined) | x | x | x | 7% | x | x
C/C(=N\Nc1cccc2cccnc12)c1ccccc1O | -10% | 44% | 3% | -23% | -11% | 10%
O=C(N/N=C/c1ccccn1)c1cccs1 | -8% | 32% | -2% | -98% | u | 32µM*
COC(=O)c1ccccc1S(=O)(=O)N(Cc1ccco1)Cc1cc2cc(OC)ccc2[nH]c1=O | u | 28% | -13% | 22µM* | -3% | -33%
CC(NC(=O)C12CC3CC(CC(C3)C1)C2)C(=O)NCCN(C)C (centres undefined) | -5% | -8% | 30µM* | 23% | 15%[11.4 µM] | 5%
O=c1[nH]nc(Cc2ncc(C(F)(F)F)cc2Cl)c2ccccc12 | 9% | 54% | -9% | 12% | -21% | -14%
O=C(CNc1ccc2ccccc2c1)N/N=C/c1cc2ccccc2nc1Cl | 10µM* | -13% | -1% | -23% | u | u
C=C1C(=O)OC(CCCCCCCC)C1C(=O)O (centres undefined) | x | x | x | -8% | x | x
COc1ccc2nc3oc(C(=O)Nc4cccc(C(F)(F)F)c4)cc3cc2c1 | 8%[59 µM] | 19%[57 µM] | x | x | -12% | 12%
O=C(Nc1ccc(CN2CCOCC2)cc1)c1ccc2ccccc2c1 | x | 12% | 1% | 2% | -16% | -14%
CC(c1ccccn1)C(C)(O)C(C)c1ccccn1 (centres undefined) | x | 29% | 3% | x | -3% | x
CCNc1nc(NCC)n2c(SCC(=O)Nc3ccccc3OC(F)F)nnc2n1 | x | 18% | -11% | x | -17% | x
CC(=O)Nc1sc(N/N=C\c2ccc(O)cc2)nc1-c1cccs1 | 32µM* | u | 27µM* | u | 40µM* | u
CCCN1CCN(CCCNC(=O)c2ccc3c(c2)sc2nc(-c4ccc(OCC)cc4)cn23)CC1 | u | -17% | x | x | u | 28µM*
N#Cc1cccc(-c2cc(NCc3cccs3)ncn2)c1 | x | x | x | -8% | x | x
Cn1cc(CN2CCc3c([nH]c4ccccc34)C2C2CCCCC2)cn1 (centres undefined) | 45µM* | 8% | -7% | u | -17%[57.1 µM] | 45µM*
CN(C(=O)CSc1n[nH]c(-c2cccs2)n1)C1CCS(=O)(=O)C1 (centres undefined) | 50µM* | 32% | -2% | x | -12% | 28%
SMILES | G9a block | HP1b chromo inh | PLK1 PBD block | Sfp inh | JMJD2A Tudor | BAZ2B inh
CCn1c(-c2ccccc2)c[nH]c1=S | u | u | -3% | -23% | 8.9µM* | -38%
CCNC(=S)N/N=C(\C)c1ccc2c(c1)OCCO2 | 17%[59 µM] | -20% | -2% | 26% | -34% | u
COc1cc(CC(=O)OCc2ccccc2F)cc(OC)c1OC | 49% | -10% | 4% | 14% | 15% | 16%
C=CCn1c(N2CCN(c3ccc(OC)cc3)CC2)nc2c1c(=O)[nH]c(=O)n2C | 50µM* | 49% | -5% | 15% | -14% | -31%
Cc1nc2cc(-c3ccccc3)nn2c(C)c1CCC(=O)NCc1ccco1 | u | 18% | 0% | u | -21% | -37%
CC1(C)CC[C@]2(C(=O)O[C@@H]3OC(CO)[C@@H](O)[C@H](O)[C@H]3O)CC[C@]3(C)C(=CCC4[C@@]5(C)CC[C@H](O[C@@H]6OC(C(=O)O)[C@@H](O)[C@H](O)[C@H]6O)C(C)(C)C5CC[C@]43C)[C@@H]2C1 (some centres undefined) | x | 52% | -25% | x | -7% | x
